# From PubChem BioAssay
# Activity calls are given as the source filed them.
# Columns and labels:
# [1] = system: Plasmodium falciparum Sir2 (PF13_0152, Sir2A); assay: Plasmodium falciparum Sir2A binding compounds – biochemical, small-molecule microarray, 635 nm fluorescence, primary screen (AID 1098); conditions: fluorescence 635 nm, higher = more signal;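 also: score merges spot fluorescence intensity with its signal-to-noise ratio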
# [2] = probe aDKK1 binding to arrayed compounds – biochemical, biotinylated probe, 635/667 nm fluorescence, primary screen (AID 1099); conditions: small-molecule microarray, higher = more signal;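 also: score merges 667nm spot fluorescence with signal to noise across triplicate slides; reference of the scale not given here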
# [3] = probe aCHRDL2 binding to arrayed compounds – biochemical, biotinylated probe, 635/667 nm fluorescence, primary screen (AID 1100); conditions: small-molecule microarray, higher = more signal
# [4] = change in splice reporter luminescence, either direction, cell-based, HEK293, spliceosome inhibition project, primary screen (AID 1101); conditions: HEK293 splicing luciferase reporter, 24 h, higher = more signal, called active from +8 up or from −8 down;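 also: HEK293 cells carrying a splicing-competent luciferase reporter gene; test concentration not given here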
# [5] = target: Fibroblast growth factor 10 (Homo sapiens) (UniProt O15520); assay: compounds binding fibroblast growth factor 10 – biochemical, small-molecule microarray, 635 nm fluorescence, primary screen (AID 1102); conditions: FGF10 binding, fluorescence 635 nm, higher = more signal
# Fibroblast growth factor 10 (Homo sapiens), sequence (O15520 whole entry, looked up): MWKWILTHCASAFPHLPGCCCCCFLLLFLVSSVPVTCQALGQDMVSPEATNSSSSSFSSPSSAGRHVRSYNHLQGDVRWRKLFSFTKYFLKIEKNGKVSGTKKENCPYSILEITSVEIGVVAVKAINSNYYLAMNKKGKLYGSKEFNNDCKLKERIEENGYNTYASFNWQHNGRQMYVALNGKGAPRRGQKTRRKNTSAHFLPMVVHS
# [6] = system: glycogen synthase kinase-3 (GSK3A per assay name; protocol says GSK3B); assay: compounds binding glycogen synthase kinase-3 – biochemical, small-molecule microarray, 635 nm fluorescence, GSK3A, primary screen (AID 1103); conditions: fluorescence 635 nm, higher = more signal; also: the record names both GSK3A and GSK3B
# [7] = target: Epidermal growth factor receptor (Homo sapiens) (UniProt P00533); assay: compounds binding epidermal growth factor receptor – biochemical, small-molecule microarray, 635 nm fluorescence, primary screen (AID 1104); conditions: EGFR binding, higher = more signal;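 also: score merges 667 nm emission intensity with spot signal to noise over triplicate slides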
# Epidermal growth factor receptor (Homo sapiens), sequence (P00533 whole entry, looked up): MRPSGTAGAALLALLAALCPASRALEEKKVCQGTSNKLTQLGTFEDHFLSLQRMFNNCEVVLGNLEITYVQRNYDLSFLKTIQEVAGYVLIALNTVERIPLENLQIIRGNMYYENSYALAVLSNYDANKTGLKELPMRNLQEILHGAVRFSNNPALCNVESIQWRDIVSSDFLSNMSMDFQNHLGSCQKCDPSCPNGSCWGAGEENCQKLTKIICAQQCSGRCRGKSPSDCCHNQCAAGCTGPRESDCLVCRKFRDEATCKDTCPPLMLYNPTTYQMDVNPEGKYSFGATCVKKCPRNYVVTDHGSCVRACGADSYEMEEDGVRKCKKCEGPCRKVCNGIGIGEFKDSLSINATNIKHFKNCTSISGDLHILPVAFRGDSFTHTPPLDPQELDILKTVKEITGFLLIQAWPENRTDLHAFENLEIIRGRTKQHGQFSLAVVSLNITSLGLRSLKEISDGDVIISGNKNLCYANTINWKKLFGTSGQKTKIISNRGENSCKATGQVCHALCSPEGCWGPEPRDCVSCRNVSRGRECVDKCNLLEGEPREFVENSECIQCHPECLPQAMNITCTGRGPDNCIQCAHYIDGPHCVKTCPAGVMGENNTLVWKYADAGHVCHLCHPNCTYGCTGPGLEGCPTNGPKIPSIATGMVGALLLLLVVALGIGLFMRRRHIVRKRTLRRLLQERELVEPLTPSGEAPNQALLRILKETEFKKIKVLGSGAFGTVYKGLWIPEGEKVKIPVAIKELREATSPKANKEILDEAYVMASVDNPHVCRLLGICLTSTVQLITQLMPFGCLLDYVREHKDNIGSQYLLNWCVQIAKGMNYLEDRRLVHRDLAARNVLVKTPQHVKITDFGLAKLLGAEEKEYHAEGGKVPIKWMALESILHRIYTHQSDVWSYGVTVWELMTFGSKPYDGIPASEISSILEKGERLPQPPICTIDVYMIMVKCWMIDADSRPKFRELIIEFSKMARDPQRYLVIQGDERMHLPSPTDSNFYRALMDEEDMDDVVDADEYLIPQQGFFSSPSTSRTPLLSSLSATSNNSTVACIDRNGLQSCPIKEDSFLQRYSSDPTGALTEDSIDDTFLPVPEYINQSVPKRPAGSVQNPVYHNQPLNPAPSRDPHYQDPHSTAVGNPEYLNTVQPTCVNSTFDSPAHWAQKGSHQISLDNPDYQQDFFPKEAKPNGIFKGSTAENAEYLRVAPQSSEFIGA
# [8] = target: Follistatin-related protein 3 (Homo sapiens) (UniProt O95633); assay: compounds binding follistatin-related protein 3 – biochemical, small-molecule microarray, 635 nm fluorescence, primary screen (AID 1105); conditions: FSTL3 binding, higher = more signal;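 also: score merges emission near 667 nm and signal to noise per printed spot across three slides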
# Follistatin-related protein 3 (Homo sapiens), sequence (O95633 whole entry, looked up): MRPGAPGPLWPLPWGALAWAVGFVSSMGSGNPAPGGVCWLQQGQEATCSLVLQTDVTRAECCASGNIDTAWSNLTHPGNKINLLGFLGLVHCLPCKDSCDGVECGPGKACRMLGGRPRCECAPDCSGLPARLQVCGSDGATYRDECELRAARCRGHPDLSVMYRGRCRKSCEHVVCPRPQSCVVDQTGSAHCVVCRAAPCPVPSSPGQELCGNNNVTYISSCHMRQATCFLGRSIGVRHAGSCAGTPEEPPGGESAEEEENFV
# [9] = target: Dickkopf-related protein 1 (Homo sapiens) (UniProt O94907); assay: small molecules binding DKK1 protein – biochemical, small-molecule microarray, 635 nm fluorescence scan, primary screen (AID 1106); conditions: higher = more signal;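 also: score merges emission near 667 nm with signal to noise over three replicate slides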
# Dickkopf-related protein 1 (Homo sapiens), sequence (O94907 whole entry, looked up): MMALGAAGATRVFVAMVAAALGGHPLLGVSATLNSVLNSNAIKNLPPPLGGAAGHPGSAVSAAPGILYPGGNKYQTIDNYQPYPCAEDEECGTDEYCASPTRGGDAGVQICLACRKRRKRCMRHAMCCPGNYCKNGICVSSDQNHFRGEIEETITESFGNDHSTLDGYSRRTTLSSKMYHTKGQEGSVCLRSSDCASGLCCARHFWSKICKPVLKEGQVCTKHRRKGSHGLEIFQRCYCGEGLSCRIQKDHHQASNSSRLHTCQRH
# [10] = system: Inhibin beta A chain (activin A); assay: small molecules binding activin A – biochemical, small-molecule microarray, 635 nm fluorescence scan, primary screen (AID 1107); conditions: INHBA, higher = more signal;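 also: mouse activin A protein probed at 4.33 µg/mL on printed slides; score merges bound-protein fluorescence near 667 nm with spot signal-to-noise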
smiles,measurement,setting,value
C#CCN(C(/C=C/c1ccccc1)CO)C(C(=O)O)c1ccccc1 (stereo not given),composite z-score,[1],-0.211
same,composite z-score,[2],-0.285
same,composite z-score,[3],-0.447
same,z-score,[4],-1.89 (inactive)
same,composite z-score,[5],0.0698
same,composite z-score,[6],-0.953
same,composite z-score,[7],-0.0139
same,composite z-score,[8],-0.435
same,composite z-score,[9],0.122
same,composite z-score,[10],-0.99
CC(C)CNC(=O)[C@@]1(c2ccc([N+](=O)[O-])cc2)CC(=O)N(CC23CC4CC(CC(C4)C2)C3)[C@@H]1c1ccc(CO)cc1,composite z-score,[1],0.947
same,composite z-score,[2],0.0324
same,composite z-score,[3],0.555
same,z-score,[4],-2.11 (inactive)
same,composite z-score,[5],1.24
same,composite z-score,[6],0.715
same,composite z-score,[7],0.283
same,composite z-score,[8],0.58
same,composite z-score,[9],0.127
same,composite z-score,[10],0.328
COc1c(C)cc(-c2cc3c(c(-c4ccc(Oc5ccccc5)cc4)n2)[Si](C(C)C)(C(C)C)OC3)cc1C,composite z-score,[1],-0.486
same,composite z-score,[2],0.187
same,composite z-score,[3],0.0857
same,z-score,[4],0.391 (inactive)
same,composite z-score,[5],0.0668
same,composite z-score,[6],-0.278
same,composite z-score,[7],0.168
same,composite z-score,[8],-0.069
same,composite z-score,[9],0.0431
same,composite z-score,[10],0.51
[N-]=[N+]=NCc1ccccc1C[C@]1(C(=O)NCCN2CCOCC2)N=C(c2ccc(OCCCO)cc2)O[C@H]1c1ccccc1N=[N+]=[N-],composite z-score,[1],0.8
same,composite z-score,[2],0.838
same,composite z-score,[3],1.11
same,z-score,[4],-0.947 (inactive)
same,composite z-score,[5],0.636
same,composite z-score,[6],1.15
same,composite z-score,[7],0.294
same,composite z-score,[8],0.504
same,composite z-score,[9],-0.233
same,composite z-score,[10],0.819
C=CCOC(=O)[C@@H]1[C@H]2C(=O)O[C@H](c3ccccc3)[C@H](c3ccccc3)N2[C@H](c2ccc(OCCOC(=O)[C@@H]3C[C@@H]4C(=O)N[C@@H](Cc5ccccc5)C(=O)N4[C@@H]3c3cccc(OCCO)c3)cc2)[C@@]12C(=O)Nc1ccc(I)cc12,composite z-score,[1],1.12
same,composite z-score,[2],-0.0053
same,composite z-score,[3],-0.0587
same,z-score,[4],-0.76 (inactive)
same,composite z-score,[5],1.21
same,composite z-score,[6],0.954
same,composite z-score,[7],0.934
same,composite z-score,[8],1.1
same,composite z-score,[9],0.991
same,composite z-score,[10],1.06
O=C1C2C=CC(C(O)c3ccc(B(O)O)cc3)N(Nc3ccccc3)C2C(=O)N1c1ccccc1 (stereo not given),composite z-score,[1],-0.0545
same,composite z-score,[2],0.82
same,composite z-score,[3],0.634
same,z-score,[4],-0.451 (inactive)
same,composite z-score,[5],-0.322
same,composite z-score,[6],-1.15
same,composite z-score,[7],-0.134
same,composite z-score,[8],-0.593
same,composite z-score,[9],-0.502
same,composite z-score,[10],1.16
COC(=O)[C@@]1(Cc2ccccc2N=[N+]=[N-])COC(c2ccc(OCCCO)cc2)=N1,composite z-score,[1],1.48
same,composite z-score,[2],0.89
same,composite z-score,[3],1.26
same,z-score,[4],-0.127 (inactive)
same,composite z-score,[5],0.0938
same,composite z-score,[6],0.478
same,composite z-score,[7],-0.3
same,composite z-score,[8],-0.0373
same,composite z-score,[9],-0.349
same,composite z-score,[10],1.52
CC(C)C(O)C1C=CC2C(=O)N(c3ccccc3)C(=O)C2N1Nc1ccc(C#N)cc1 (stereo not given),composite z-score,[1],1.08
same,composite z-score,[2],1.27
same,composite z-score,[3],1.26
same,z-score,[4],0.251 (inactive)
same,composite z-score,[5],1.17
same,composite z-score,[6],0.681
same,composite z-score,[7],0.0839
same,composite z-score,[8],1.22
same,composite z-score,[9],-0.512
same,composite z-score,[10],0.942
Cc1ccc(F)cc1S(=O)(=O)N[C@@H]1CCN(Cc2ccc(-c3ccccc3)cc2)C1,composite z-score,[1],0.293
same,composite z-score,[2],-0.188
same,composite z-score,[3],-0.318
same,z-score,[4],1.18 (inactive)
same,composite z-score,[5],0.927
same,composite z-score,[6],0.205
same,composite z-score,[7],0.156
same,composite z-score,[8],0.239
same,composite z-score,[9],0.138
same,composite z-score,[10],0.42
COc1ccc(C(O)C2C=CC3C(=O)NC(=O)C3N2Nc2ccccn2)cc1OCc1ccccc1 (stereo not given),composite z-score,[1],0.524
same,composite z-score,[2],0.0679
same,composite z-score,[3],0.668
same,z-score,[4],1.04 (inactive)
same,composite z-score,[5],-0.0457
same,composite z-score,[6],0.13
same,composite z-score,[7],0.208
same,composite z-score,[8],0.187
same,composite z-score,[9],-0.236
same,composite z-score,[10],0.557
C[C@]1(C(=O)NCc2ccccc2)c2ccccc2C(=O)N(Cc2ccc(OC(F)(F)F)cc2)[C@H]1c1ccc(CO)cc1,composite z-score,[1],0.0162
same,composite z-score,[2],-0.098
same,composite z-score,[3],0.663
same,z-score,[4],-0.557 (inactive)
same,composite z-score,[5],0.0259
same,composite z-score,[6],0.0034
same,composite z-score,[7],-0.535
same,composite z-score,[8],0.115
same,composite z-score,[9],-0.393
same,composite z-score,[10],0.0615
CCCC[C@@H]1C[C@H]1[C@@H](NC(=O)c1ccc(-c2ccccc2)cc1)c1ccc(-c2ccccc2)cc1,composite z-score,[1],-0.508
same,composite z-score,[2],0.126
same,composite z-score,[3],0.0604
same,z-score,[4],-2.88 (inactive)
same,composite z-score,[5],0.259
same,composite z-score,[6],0.127
same,composite z-score,[7],1.21
same,composite z-score,[8],1.39
same,composite z-score,[9],1.01
same,composite z-score,[10],1.35
COc1cc2c(cc1O)C(C)N(Cc1cccc(OC(F)(F)F)c1)CC2 (stereo not given),composite z-score,[1],1.7
same,composite z-score,[2],0.0376
same,composite z-score,[3],0.23
same,z-score,[4],-0.0689 (inactive)
same,composite z-score,[5],1.24
same,composite z-score,[6],0.219
same,composite z-score,[7],-0.425
same,composite z-score,[8],0.514
same,composite z-score,[9],0.188
same,composite z-score,[10],0.902
Cc1ccc(S[C@]2(C(=O)NC3CC3)CC(=O)N(C3CCCCC3)[C@@H]2c2ccc(CO)cc2I)cc1,composite z-score,[1],1.19
same,composite z-score,[2],0.198
same,composite z-score,[3],0.259
same,z-score,[4],-0.575 (inactive)
same,composite z-score,[5],0.796
same,composite z-score,[6],0.52
same,composite z-score,[7],0.396
same,composite z-score,[8],1.18
same,composite z-score,[9],0.0553
same,composite z-score,[10],0.0315
CC(C)c1ccc(NN2C(C(O)c3ccc(N(C)C)cc3)C=CC3C(=O)N(c4ccccc4)C(=O)C32)cc1 (stereo not given),composite z-score,[1],1.24
same,composite z-score,[2],0.64
same,composite z-score,[3],0.947
same,z-score,[4],-0.132 (inactive)
same,composite z-score,[5],0.782
same,composite z-score,[6],0.267
same,composite z-score,[7],0.0151
same,composite z-score,[8],1.25
same,composite z-score,[9],0.469
same,composite z-score,[10],0.898
CCOC(=O)C1=C[C@@H](C(C)C)N(S(=O)(=O)c2ccc(C)cc2)[C@H]1c1ccc(C(C)C)cc1,composite z-score,[1],1.65
same,composite z-score,[2],-0.132
same,composite z-score,[3],-0.229
same,z-score,[4],0.449 (inactive)
same,composite z-score,[5],1.04
same,composite z-score,[6],1.3
same,composite z-score,[7],0.848
same,composite z-score,[8],1.35
same,composite z-score,[9],0.57
same,composite z-score,[10],0.375
